Screening results (PubChem BioAssay)
Sampled rows, rich in hits. Any-hit rate of the full collection: about 19%.
MCF10A rereplic = A quantitative high throughput screen for small molecules that induce DNA re-replication in MCF 10a normal breast cells. MCF 10A DNA re-replication, Hoechst nuclear intensity, 48 h. Potency, µM (doses to about 46.1 µM), for inactives: at the top dose activity, positive = re-replication, actives largely listed as activators. hit rate 2.9% among 350,000; further: potency means the concentration at half of the fitted maximal effect; % of control where 0% means no effect; nearly all actives have a fitted effect of over 50% in size
BCR signal inh = qHTS Assay to Find Inhibitors of Chronic Active B-Cell Receptor Signaling. ABC-DLBCL IkBa-CBG/CBR reporter, luminescence ratio, 4 h. Potency, µM (top dose mostly 46.1 µM), for the others: top-dose activity change, negative = inhibition, most hits filed as inhibitors. hit rate 0.05% among 340,000. AID 493014, 2011; active means well fitted inhibition curve with a large enough effect in the signal ratio, with a control signal flat, not every such curve was filed as active; inconclusive means small, poorly fitted or top-dose-only effect, or effect the other way, or a change in a side signal; the % refers to the signal ratio;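 further: potency means the concentration at half of the fitted maximal effect; plate controls were basal doxycycline-induced cells for no effect and cells given 10 µM MG132 for full effect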
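TMD8 ABC-DLBCL cells carrying doxycycline-inducible green luciferase fused to IkappaBalpha plus unfused red luciferase were exposed to compounds (up to 46 uM) for 4 hrs at 37C. Activity came from the overlap-corrected green/red luminescence ratio.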
TDP1 cell CPT = qHTS for Inhibitors of human tyrosyl-DNA phosphodiesterase 1 (TDP1): qHTS in cells in presence of CPT; chicken DT40 Tdp1-/-;hTDP1 cells + 20 nM CPT, ATP luminescence, 48 h; Potency, µM (top dose mostly 46.2 µM), for inactives: at the highest dose activity change, negative = growth inhibition, usual class: inhibitors; hit rate 12% among 420,000; AID 686979, 2013; further: potency means the concentration at half of the fitted maximal effect; on the % scale 0 is the no-effect control and ±100 the full control effect; nearly all actives have a fitted effect of over 55% in size
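Chicken DT40 Tdp1-/- cells stably complemented with human TDP1 were seeded at 400 cells/well in medium containing 20 nM camptothecin, exposed to pin-transferred compounds, and grown at 37 °C for at least 48 hr. Viability was read as ATP luminescence.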
TDP1 cell noCPT = qHTS for Inhibitors of human tyrosyl-DNA phosphodiesterase 1 (TDP1): qHTS in cells in absence of CPT; DT40 Tdp1-/- hTDP1 cells, no CPT, ATP luminescence, 48 h; Potency, µM (titrated, usually from 46.2 µM), for inactives: at the top dose activity change, negative = growth inhibition, most hits filed as inhibitors; hit rate 15% among 420,000; AID 686978, 2013; further: potency means the concentration at half of the fitted maximal effect; on the % scale 0 is the no-effect control and ±100 the full control effect; nearly all actives have a fitted effect of over 55% in size
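Camptothecin absent (DMSO only). Human TDP1-complemented DT40 knockout cells, 400 cells/well, 37 °C for minimum 48 hr; ATP measured via CellTiter-Glo, 30 min dark incubation, luminescence.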
SW480 rerep = A quantitative high throughput screen for small molecules that induce DNA re-replication in SW480 colon adenocarcinoma cells; SW480 DNA re-replication, Hoechst DNA content imaging, 48 h; Potency, µM (titrated, usually from 46.1 µM), inactives show at the top dose re-replication activation, most hits filed as activators; hit rate 1.8% among 340,000; AID 624297, 2012; further: potency means the concentration at half of the fitted maximal effect; % of control where 0% means no effect; nearly all actives have a fitted effect of over 55% in size
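250 cells/well; 23 nL cpd via pin tool; 48 hr, 37 C, 5% CO2; Hoechst 40 min; imager read of total nuclear intensity, ex 405/em 500-530 nm.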
IL-1B inflam inh = qHTS for Inhibitors of Inflammasome Signaling: IL-1-beta AlphaLISA Primary Screen | THP-1 LPS/ATP IL-1B secretion, AlphaLISA, 16 h; stronger effect = lower value | activity change, % at 57.5 µM | hit rate 4.7% among 360,000 | AID 743279, 2014; in the data active means activity change below about -50%; inconclusive means mostly about -30% to -49%; further: on the % scale 0 is the no-effect control and ±100 the full control effect
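Secreted IL-1B measured by AlphaLISA bead assay after 16 h compound exposure of THP-1 cells; compounds (final up to 57.5 uM) added 1 h before LPS (250 ng/mL) and ATP (1.25 mM) stimulation; lower signal means less secretion.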
An asterisk follows results filed as active; ? = inconclusive; nt = no result shown; [ ] = remark or other dose. Unless noted, the call rests on the fitted dose curve; in most records, active means well fitted curve in the direction sought with a large enough effect; inconclusive means small, poorly fitted or top-dose-only effect, or another doubt; inactive means no such curve, though single readings can be large; an effect the other way counts as inactive or inconclusive.

SMILES	MCF10A rereplic	BCR signal inh	TDP1 cell CPT	TDP1 cell noCPT	SW480 rerep	IL-1B inflam inh
COc1cccc(CCNC(=O)CCc2nnc(-c3ccc4c(c3)OCO4)o2)c1	3%	-5%	-16%	-18%	?	9
Cc1ccc(C(=O)OC(C)C(=O)N(C)C2CCCCC2)cc1S(=O)(=O)N1CCCCC1 (configuration not stated)	0%	-1%	?	23µM*	-3%	-29
CSc1ccccc1NC(=O)CN(C)CC(=O)Nc1cc(C)ccc1C	6%	-11%	-4%	21µM*	0%	0
Cc1cccc(-c2nc3c4ccccc4nc(NCc4ccc(Cl)cc4)n3n2)c1	nt	nt	20%	1%	nt	nt
Cc1ccc(C)c(NC(=O)c2nnn(Cc3ccc(F)cc3Cl)c2N)c1	nt	nt	15µM*	6.5µM*	nt	nt
COc1ccccc1-c1nccc(NCc2cnc(C)cn2)n1	nt	nt	3%	-2%	nt	nt
c1ccc(CNc2ncnc3ccc(-c4cccnc4)cc23)cc1	nt	nt	15µM*	16µM*	nt	nt
CC(=O)Nc1ccc(-c2nnc3n(Cc4ccc(C)cc4)c(=O)c4ccccc4n23)cc1	nt	nt	-21%	-20%	nt	nt
COc1ccc2nc3n(c(=O)c2c1)-c1cc2ccccc2cc1C(=O)NC3Cc1ccccc1 (configuration not stated)	nt	nt	?	21µM*	nt	-4
CC(C)C(C=Cc1ccccc1)=NNS(=O)(=O)c1ccccc1	nt	nt	8.2µM*	-14%	nt	14
CCOC(=O)c1c(C)nc(C)c2c(=O)oc3ccccc3c12	0%	?	?	?	-12%	-6
Clc1ccc(-n2ncc3c(N4CCCC4)ncnc32)cc1	-1%	?	15%	-10%	-1%	0
CN1CCN(CCOc2ccc(Cl)c(Cl)c2)CC1	?	8%	16µM*	?	-2%	7
COc1cccc(OC)c1C(=O)Nc1cc2c(cc1N1CCOCC1)n(C)c(=O)n2C	7%	?	-3%	18%	-20%	?
Cc1ccc(C)c(OCC(=O)Nc2ccc(S(=O)(=O)Nc3onc(C)c3C)cc2)c1C	nt	nt	-24%	-18%	nt	nt
CC1(C)Cc2c(c(-c3ccco3)[nH]c(=O)c2C#N)CS1	1%	12%	?	-20%	-6%	2
N#Cc1cccc(NC(=O)N2CC[C@@]3(CCCN(C(=O)c4cnccn4)C3)C2)c1	nt	nt	?	-8%	nt	nt
O=c1c2c(-c3ccccc3)csc2nc2c3ccccc3c(NCCN3CCOCC3)nn12	9.2µM*	?	8.2µM*	5.2µM*	?	-101*
CCOc1ccccc1NC(=O)c1c(NC(=O)c2cccc(C)c2)sc2c1CCC2	nt	nt	?	-26%	nt	nt
COc1ccc(NC(=O)C(Cc2ccccc2)NS(=O)(=O)c2ccc3c(c2)oc(=O)n3C)c(OC)c1 (configuration not stated)	nt	nt	-9%	-20%	nt	nt
CCOC(=O)c1c2c(n(C)c1C)C(=O)C(=O)c1ccc(Br)cc1-2	2.1µM*	nt	1.5µM*	2.1µM*	2.6µM*	37
O=S(=O)(Nc1nc2ccccc2nc1Nc1ccccc1Br)c1ccccc1	nt	nt	-8%	-23%	nt	nt
C/C(N)=C(/C#N)C(=O)COC(=O)[C@@H](NC(=O)c1ccccc1Cl)C(C)C	2.1µM*	-2%	1%	15%	-56%	45
CSCC[C@H](NC(=O)[C@@H]1Cc2ccccc2CN1)C(=O)NC[C@H]1CC[C@H](C(=O)O)CC1	-1%	0%	1%	17%	-11%	16
NC(Cc1ccccc1)c1csc(Nc2nccc(C(F)(F)F)n2)n1 (configuration not stated)	nt	nt	16µM*	21µM*	nt	-12
SMILES	MCF10A rereplic	BCR signal inh	TDP1 cell CPT	TDP1 cell noCPT	SW480 rerep	IL-1B inflam inh
FC(F)(F)c1cc(C(F)(F)F)c2ccc(N/N=C/c3cccc(Cl)c3)nc2n1	nt	0%	nt	nt	nt	nt
O=C(N/N=C1/CC2CCC1C2)c1cc2ccccc2cc1O (configuration not stated)	1%	7%	23µM*	21µM*	?	89
COc1ccc(/C=C2\Oc3cc(OCC(=O)N4CCC[C@H]4CO)ccc3C2=O)c(OC)c1	15%	?	23µM*	?	16%	-22
CC(C)c1nc2oc3c(NCC4CCCO4)ncnc3c2c2c1COC(C)(C)C2 (configuration not stated)	15%	2%	?	15µM*	-7%	0
CCc1cc(=O)oc2c(CNCc3ccc(OC)cc3OC)c(O)c(Cl)cc12	?	-1%	12%	-14%	?	39
N#Cc1cc(C(=O)c2cc(Cl)ccc2O)cn(-c2ccccc2)c1=O	1%	0%	19%	1%	0%	12
C=CCN(c1ccccc1)S(=O)(=O)c1cccc(C(=O)Nc2ccncc2)c1	14%	6%	23µM*	21µM*	1%	?
Cc1ccn2c(Nc3ccccc3C)c(-c3ccccn3)nc2c1	?	-5%	16µM*	2.9µM*	4%	0
COc1cccc(-c2cc(=O)c3ccc(OC)cc3o2)c1	nt	nt	?	-27%	nt	nt
